The list is not random: actives were taken first. Their share in the collection is about 2.6%.
Cruzain noTriton – blocks cruzain activity in detergent-free assay. 2.3% of 200,000 active. purified cruzain, Z-FR-AMC fluorescence, no detergent. Potency, µM, actives largely listed as inhibitors; also: nearly all actives have a fitted effect of over 40% in size
Target sequence (P25779 123-467 limits assumed): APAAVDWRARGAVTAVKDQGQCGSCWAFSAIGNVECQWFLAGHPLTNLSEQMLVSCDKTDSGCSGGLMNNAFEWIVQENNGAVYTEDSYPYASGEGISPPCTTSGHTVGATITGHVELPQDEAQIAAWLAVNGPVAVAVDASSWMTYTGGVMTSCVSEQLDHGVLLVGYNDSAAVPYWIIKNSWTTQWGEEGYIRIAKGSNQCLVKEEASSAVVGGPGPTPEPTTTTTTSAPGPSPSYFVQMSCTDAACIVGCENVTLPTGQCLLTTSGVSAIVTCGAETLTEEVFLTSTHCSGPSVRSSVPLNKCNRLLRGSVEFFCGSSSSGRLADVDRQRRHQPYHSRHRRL
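Purified cruzain at 1.5 nM, pre-incubated 15 min with compound at room temperature in 100 mM sodium acetate pH 5.5, 5 mM DTT, 0.00005% Triton X-100. Reaction started with 2 uM Z-FR-AMC; AMC fluorescence increase over 60 s gives rate.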
Cruzain inh Det – cruzain (T. cruzi) inhibition with detergent. purified cruzain, Z-FR-AMC fluorescence, 0.01% Triton. Potency, µM, usual class: inhibitors. 0.43% of 200,000 active. AID 1478; also: nearly all actives have a fitted effect of over 40% in size
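Z-FR-AMC hydrolysis (2 uM substrate) by cruzain (1.5 nM) monitored kinetically at ex 360/em 450 nm after 15 min room-temperature compound exposure; 0.01% Triton X-100, pH 5.5, 5 mM DTT.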
Hits are given with their value; . = inactive; ? = inconclusive. Calls follow the shape of the dose curve; as a rule, active = well fitted curve in the direction sought with a large enough effect; inconclusive = small, poorly fitted or top-dose-only effect, or another doubt; inactive = no such curve, though single readings can be large; an effect the other way counts as inactive or inconclusive.

SMILES	Cruzain noTriton	Cruzain inh Det
CCOC(=O)c1c(NC(=O)c2cc(C)on2)sc(C)c1C	.	.
COc1ccc2[nH]cc(CCNc3cc(-c4c(C)noc4C)ncn3)c2c1	.	.
CC(=O)c1sc(N/N=C\c2cccc(Br)c2)nc1C	0.199µM	12.6µM
Cc1ccc(NC(=O)Cn2nnc3sc4c(c3c2=O)CCCC4)c(C)c1	.	.
Cc1ccc(S(=O)(=O)NCCc2nnc3ccc(SCc4ccccc4F)nn23)cc1	?	.
CCNC(=S)NNC(=O)c1cc(-c2ccc(OC)cc2)nc2ccccc12	.	.
CCn1c(C)c(C2=CCN(S(=O)(=O)c3ccc(C)cc3)CC2)c2ccccc21	?	.
O=C(CSc1nnc(-c2cccs2)n1-c1cccc(Cl)c1)c1cccc2c1OCCO2	25µM	.
Cc1nc2c(c(SCC(=O)Nc3ccccc3C(F)(F)F)n1)CCC2	.	.
Cc1ccn2cc(-c3ccc(S(=O)(=O)N4CCOCC4)cc3)nc2c1	?	28µM
CC1CCN(S(=O)(=O)c2ccc3c(c2)CCC(=O)N3CC(=O)Nc2cccc(C#N)c2)CC1	.	.
COc1ccc(CCn2c(O)c(C=NCc3ccc4c(c3)OCO4)c(=O)[nH]c2=O)cc1OC	?	.
CC1CC[C@@]2(C(=O)O)CC[C@]3(C)C(=CCC4[C@@]5(C)CCC(O)C(C)(C)C5CC[C@@]43C)C2C1C (stereo partly specified)	.	.
COc1ccc(Nc2ncc(C(=O)N3CCN(Cc4ccccc4)CC3)c3ccccc23)cc1	.	.
Cc1ccc2nc(-c3ccc(S(=O)(=O)N4CCOCC4)cc3)cn2c1	.	.
O=C(Nc1nc2ccccc2s1)c1cc(-c2ccco2)nc2ccccc12	.	.
CCN(c1ccccc1)S(=O)(=O)c1ccc(Cl)c(NC(=O)COC(=O)c2cccc(OC)c2O)c1	?	.
N#C/C(=C\c1ccc(OCc2ccc(Cl)cc2Cl)cc1)c1nc2ccccc2[nH]1	.	.
Cc1cc(F)ccc1NC(=O)CN(C)S(=O)(=O)c1ccc(C(=O)N2CCOCC2)s1	.	.
CCC1CCc2c(sc(NC(=O)C3c4ccccc4Oc4ccccc43)c2C(=O)OC)C1 (stereo unspecified)	4µM	.
COc1ccc(NC(=O)CSc2nnc(-c3nonc3NC(C)=O)n2-c2ccccc2)cc1	?	.
Cc1ccc(CN(Cc2ccco2)C(=O)c2oc3c(C)c(C)ccc3c2C)cc1	25µM	.
CCc1ccc(NC(=O)Cn2c(=O)n(CCCC(=O)NCc3ccccc3OC)c(=O)c3ccccc32)cc1	.	.
CC(C)(C)c1ccc(C(=O)NCC(=O)OCC(=O)c2ccc3c(c2)-c2ccccc2C3)cc1	25µM	.
CCC1CCc2c(sc(NC(=O)CSc3nc(-c4ccco4)cc(C(F)(F)F)n3)c2C#N)C1 (stereo unspecified)	1.26µM	.
SMILES	Cruzain noTriton	Cruzain inh Det
CCOc1ccc(Nc2nc3ccccc3n3nnnc23)cc1	.	.
COc1ccc(NC(=O)c2ccc3c(c2)c(C)c(C)n3Cc2ccc(F)cc2)cc1	?	.
COc1ccc(Cl)cc1N(CC(=O)N/N=C/c1ccc(OC(C)C)cc1)S(=O)(=O)c1ccc(C)c([N+](=O)[O-])c1	5µM	.
CCOc1ccc(NC(=O)N2CCC(N3CCCCC3)CC2)cc1	.	.
Cc1ccc2nc(/C(C#N)=C/c3ccc(-c4cccc([N+](=O)[O-])c4)o3)[nH]c2c1	?	.
CCOC(=O)c1c(-c2ccc(C)cc2)csc1NC(=O)c1cc(=O)c2cc(C)c(C)cc2o1	.	.
COc1cc2c(cc1NC(=O)COC(=O)c1ccc(C(C)(C)C)cc1)oc1ccccc12	12.6µM	.
O=C(/C=C/c1ccccc1)NC(=S)Nc1ccc2c3c(cccc13)CC2	13µM	.
COC(=O)c1ccc(NC(=O)CCNS(=O)(=O)c2cccc3nsnc23)cc1	.	.
Cc1c(C)n(Cc2ccccc2)c2ccc(C(=O)NCCc3ccccc3Cl)cc12	25.1µM	.
N#Cc1ccc(-c2csc(NNC(=O)c3ccc(Br)cc3)n2)cc1	7.9µM	.
COCCn1c(=NC(=O)c2ccc(S(=O)(=O)N3CCc4ccccc4C3)cc2)sc2cc(S(N)(=O)=O)ccc21	?	.
CC(OC(=O)c1ccccc1Br)C(=O)Nc1nc(-c2cccc([N+](=O)[O-])c2)cs1 (stereo unspecified)	?	.
Cc1noc(C)c1CSc1nc2ccccc2c(=O)n1-c1ccc(Cl)cc1	20µM	.
CCCNC(=O)CN1C(=O)COc2ccc(S(=O)(=O)N3CCCC3)cc21	.	.
Cc1ccc(C(=O)N/C(=C\c2ccc([N+](=O)[O-])cc2)C(=O)NCCc2ccccc2)cc1	?	.
O=C1NC(=S)S/C1=C\c1ccc(SCc2ccccc2)o1	.	.
COc1ccc(-n2nc3cc(C)c(NC(=S)NC(=O)c4ccccc4C)cc3n2)cc1	12.6µM	.
COc1ccc(-c2cc(C(F)(F)F)nc(N3CCN(C)CC3)n2)cc1	.	.
CCN1c2ccccc2-c2nc(SCC(=O)Nc3cc(C)c(Cl)cc3OC)ncc2S1(=O)=O	25µM	.
Cc1ccc2c(c1)c(=O)c(C(=O)c1ccc3c(c1)OCO3)cn2Cc1ccc(Cl)cc1	?	.
COc1cccc(C2=Nc3cccc4cccc(c34)N2)c1	16µM	.
Cc1ccc2nc(-c3ccccc3)nc(SC(C)C(=O)NCc3cccs3)c2c1 (stereo unspecified)	.	.
CCOC(=O)CC(=O)CSc1nnc2c(n1)[nH]c1ccccc12	?	.
Cc1onc(-c2c(F)cccc2Cl)c1C(=O)Nc1sc2c(c1C(N)=O)CCC2	?	.
SMILES	Cruzain noTriton	Cruzain inh Det
CC(C)CC(C(=O)Nn1cnnc1)N1C(=O)c2ccccc2C1=O (stereo unspecified)	.	.
CC(C)c1nc(N2CCN(C(=O)c3ccccc3)CC2)c(C#N)c2c1COC(C)(C)C2	.	.
O=C(/C=C/Nc1ccc(S(=O)(=O)Nc2ncccn2)cc1)c1ccc(Cl)c(Cl)c1	32µM	.
Cc1ccc(S(=O)(=O)N(C)Cc2ccc(C(=O)N/N=C/c3ccc(OC(F)F)cc3)cc2)cc1	10µM	.
O=C(CNC(=O)/C(=C\c1ccc(Br)cc1)NC(=O)c1ccccc1)OCc1ccccc1	?	10µM
COc1ccccc1NC(=O)C(Cc1ccccc1)NS(=O)(=O)c1cccc2nsnc12 (stereo unspecified)	.	.
COc1cccc(NC(=O)c2oc3ccccc3c2NC(=O)Cc2cccc(C)c2)c1	.	.
Cc1ccc(CC(=O)Nc2nc3ccccc3s2)cc1	.	.
N#Cc1ccc(-c2csc(NNC(=O)c3ccccc3)n2)cc1	?	.
O=C(Nc1ccc(Cl)cc1)[C@@H]1[C@@H]2C(=O)N(c3ccc4ccccc4c3)C(=O)[C@@H]2[C@H]2C=CC=NN21	16µM	.
O=C(NCCCN1CCc2ccccc2C1)C1CCN(c2nnc(-n3cccc3)s2)CC1	.	25.1µM
O=C(c1csnn1)N1CCC2(CCCN(c3ccncc3)C2)CC1	.	.
CCOC(=O)C1=C(c2ccccc2)N=c2s/c(=C\c3ccc(O)cc3)c(=O)n2C1c1cccs1 (stereo unspecified)	13µM	.
Cc1ccc(Oc2ccccc2/C=C2\SC(=O)N(C)C2=O)cc1	.	.
Cc1ccc(NC(=S)/C(=C(\[O-])c2ccc(C)c([N+](=O)[O-])c2)[n+]2ccccc2)cc1C	25.1µM	.
O=C(O)c1ccc(COc2ccc3c4c(c(=O)oc3c2)CCC4)o1	.	.

Source: PubChem BioAssay (National Center for Advancing Translational Sciences (NCATS))
